The record followed here is PubChem BioAssay (Tox21).

Each structure is given as a SMILES string. Values joined by “and” are separate entries in the source; they are usually repeats but may differ in a detail not shown here. Identical values can stand only once. Results filed as inconclusive are left out. A structure can be active in one record and inactive in another. Active and inactive are the calls of the source. Unless noted, calls come from the whole dose curve.

Assay [1] can be described thus: qHTS assay to identify small molecule agonists of the vitamin D receptor (VDR) signaling pathway - cell viability counter screen (AID 743224; active = well fitted curve in the direction sought with a large enough effect in the repeat runs; an effect the other way counts as inactive or inconclusive; note: nearly all actives have a fitted effect of over 50% in size; note: potency is the fitted concentration of half-maximal effect). An outline of the steps:
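Counter screen for cytotoxicity: VDR-bla cells at 2,000 cells/well, 16 h compound exposure, then CellTiter-Glo luminescence after the beta-lactamase measurement.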
(In general: qHTS replaces the single test concentration by a dilution series.)

A short description of assay [2]: qHTS assay to identify small molecule antagonists of the vitamin D receptor (VDR) signaling pathway - cell viability counter screen (AID 743225; active = well fitted curve in the direction sought with a large enough effect in the repeat runs; an effect the other way counts as inactive or inconclusive; note: nearly all actives have a fitted effect of over 50% in size; note: potency is the fitted concentration of half-maximal effect). An outline of the steps:
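VDR-bla HEK 293T cells, 4 h pre-incubation at 37C, then compound plus 1-alpha,25-dihydroxyvitamin D3 (3 nM final) for 16 h. After the beta-lactamase FRET read, CellTiter-Glo was added to the same wells; luminescence after 30 min at room temperature.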

A short description of assay [3]: qHTS assay to identify small molecule agonists of the NFkB signaling pathway - cell viability counter screen (AID 1159515). Note: nearly all actives have a fitted effect of over 55% in size. Note: potency is the fitted concentration of half-maximal effect. An outline of the steps:
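Counter screen run alongside the NFkB-bla agonist assay: ME-180 reporter cells exposed to compounds for 5 hr, then lysed with CellTiter-Glo in the same wells. Luminescence, read after 30 min, reflects viable cells.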

The nature of assay [4]: qHTS assay to identify small molecule agonists of the endoplasmic reticulum stress response signaling pathway (AID 1159516; active = well fitted activation curve with a large enough effect in the signal ratio in the repeat runs, not every such curve was filed as active; the % refers to the signal ratio). An outline of the steps:
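For this screen, HeLa cells stably carrying beta-lactamase under the ER stress response element received test compounds, positive controls or DMSO for 5 hr at 37 C; B/G FRET substrate was then added and dual-wavelength emission recorded.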

The nature of assay [5]: qHTS assay to identify small molecule agonists of the endoplasmic reticulum stress response signaling pathway - cell viability counter screen (AID 1159517). Note: nearly all actives have a fitted effect of over 50% in size. Note: potency is the fitted concentration of half-maximal effect. An outline of the steps: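 ESRE-bla HeLa cells (1,500/well) were plated overnight at 37 C and exposed to compounds for 5 hr. After the 2 hr beta-lactamase substrate read, CellTiter-Glo went into the same wells, and luminescence was read after 30 min at room temperature.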

The target of assay [6] is Nuclear receptor ROR-gamma (Homo sapiens) (UniProt P51449). Kind of assay: qHTS assay to identify small molecule antagonists of the retinoid-related orphan receptor gamma (ROR-gamma) signaling pathway (AID 1159521; active = well fitted curve in the direction sought with a large enough effect in the repeat runs; an effect the other way counts as inactive or inconclusive; note: nearly all actives have a fitted effect of over 50% in size; note: potency is the fitted concentration of half-maximal effect). An outline of the steps: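 Tet-on RORγ CHO cells carrying a ROR response element–luciferase reporter were pretreated with compounds for 2 h, then induced with 1 uM (final) doxycycline hyclate for 16 h at 37 C. Antagonism was read as decreased ONE-Glo luminescence.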

Assay [7] can be described thus: qHTS assay to identify small molecule agonists of the AP-1 signaling pathway - cell viability counter screen (AID 1159525). Note: nearly all actives have a fitted effect of over 55% in size. Note: potency is the fitted concentration of half-maximal effect. An outline of the steps:
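Intracellular ATP by Cell Titer Glo luminescence (30 min, RT) in the same ME-180 AP-1-bla wells after the 5 h compound exposure at 37 °C. Normalised to tetra n-octyl ammonium bromide and DMSO controls.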

Assay [8] in a line: qHTS assay to identify small molecule antagonists of the retinoid-related orphan receptor gamma (ROR-gamma) signaling pathway - cell viability counter screen (AID 1159520; active = well fitted curve in the direction sought with a large enough effect in the repeat runs; an effect the other way counts as inactive or inconclusive; note: nearly all actives have a fitted effect of over 50% in size; note: potency is the fitted concentration of half-maximal effect). An outline of the steps: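 Cytotoxicity was read from cellular ATP (CellTiter-Glo luminescence) after 16 hr at 37 C with 1 uM doxycycline induction. The inducer was added 2 hr after compound transfer to Tet-on ROR gamma CHO cells.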

Assay [9] can be described thus: qHTS assay to identify small molecule agonists of the AP-1 signaling pathway (AID 1159526).
The target in assay [10] is Retinoic acid receptor RXR-alpha (Homo sapiens) (UniProt P19793). In words: qHTS assay to identify small molecule agonists of the RXR signaling pathway (AID 1159527). Note: nearly all actives have a fitted effect of over 35% in size. An outline of the steps:
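GeneBLAzer RXR-alpha-UAS-bla HEK 293T cells in medium with 2% charcoal-stripped FBS, pre-incubated 5 hr at 37 C, then exposed to compounds 16 hr. Beta-lactamase reporter read by FRET substrate, 2 hr room temperature, 460/530 nm emission.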

Sequence of Retinoic acid receptor RXR-alpha (Homo sapiens) (P19793 whole entry, looked up): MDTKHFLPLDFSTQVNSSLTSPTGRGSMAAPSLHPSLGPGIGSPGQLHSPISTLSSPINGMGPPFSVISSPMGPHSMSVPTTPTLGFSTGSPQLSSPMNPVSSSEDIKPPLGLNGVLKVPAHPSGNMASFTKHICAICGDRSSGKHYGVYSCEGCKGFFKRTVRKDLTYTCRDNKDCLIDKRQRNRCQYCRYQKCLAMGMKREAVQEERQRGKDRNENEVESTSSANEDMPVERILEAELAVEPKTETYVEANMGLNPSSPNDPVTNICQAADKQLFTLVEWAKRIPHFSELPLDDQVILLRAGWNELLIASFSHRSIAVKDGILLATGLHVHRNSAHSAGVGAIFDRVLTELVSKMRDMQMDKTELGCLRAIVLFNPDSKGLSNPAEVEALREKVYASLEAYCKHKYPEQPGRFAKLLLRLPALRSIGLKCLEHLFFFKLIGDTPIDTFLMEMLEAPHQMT

In the case of `C=CC(=O)OCC(CC)(COC(=O)C=C)COC(=O)C=C`, the Potency in assay [1] is 20 µM (active) and 11 µM (active); in [2] it was 20 µM (active) and 17.4 µM (active); in assay [5], “inactive and 24.5 µM (active)”; in [6] it was 3.15 µM (active) and 6.86 µM (active). The Potency result in assay [3], in [4] and in [7] was “inactive” each time.
For `CCOP(=S)(OCC)SCn1c(=O)oc2cc(Cl)ccc21`, the Potency entry in assay [1], in assay [2], in assay [3], in assay [4], in assay [5] and in [8] was “inactive” in each case. Besides, in assay [6], the Potency was 32.9 µM (active).
`O=C1C(Cl)=C(Cl)C(=O)c2ccccc21`: the Potency is 4.38 µM (active) and 9.77 µM (active) in assay [1]; 6.94 µM (active) and 12.3 µM (active) in assay [2]; 21.9 µM (active) and 12.3 µM (active) in assay [3]; 19.6 µM (active) and 49 µM (active) in [5]; 5.46 µM (active) and 5.45 µM (active) in assay [8]; 4.87 µM (active) and 12.2 µM (active) in [6]. The Potency in assay [7] was 11 µM (active) and 19.5 µM (active).
As to `CCCCCCCCCCCCCl`, the Potency entry in assay [1], in assay [2], in assay [3], in [4], in assay [5] and in assay [8] was “inactive” throughout. Also, the Potency entry in assay [6] and in assay [10] was “inactive” in each case. Also, in assay [9], the call was inactive.
On to `O=NN1CCOCC1`, for which the Potency result in assay [1], in assay [2], in [3], in assay [4], in [5] and in assay [8] was “inactive” each time. The Potency result in assay [6] and in [10] was “inactive” in each case. In [9], the call was inactive.
Regarding `COc1ccc(O)c(C(C)(C)C)c1`, the Potency entry in [1], in assay [2], in assay [3], in [4], in [5] and in [8] was “inactive” throughout. The Potency entry in [7] and in [10] was “inactive” in each case. The compound was called inactive in assay [9].
For `CC(C)Nc1nc(Cl)nc(NC(C)C)n1`, the Potency result in [1], in assay [2], in [3], in assay [4], in assay [5] and in assay [8] was “inactive” in each case. For the same compound, the Potency result in assay [7] and in [10] was “inactive” each time. For the same compound, in assay [9], the outcome was inactive.
Regarding `COC(=O)Nc1nc2ccccc2[nH]1`, the Potency result in assay [1], in assay [2], in assay [3], in assay [4], in [5] and in [8] was “inactive” each time. Further, the Potency entry in assay [6] and in [10] was “inactive” each time. For the same compound, in assay [9], the outcome was inactive.
Consider `CN(C)c1ccccc1`, for which the Potency result in [1], in assay [2], in [3], in [4], in [5] and in assay [8] was “inactive” each time. Besides, the Potency result in assay [10] was “inactive”. In addition, the compound was classed as inactive in [9].
Turning to `CCC[CH2][Sn]([Cl])([Cl])[CH2]CCC`, the Potency in assay [1] was 249 nM (active) and 77.6 nM (active); in assay [2], 1.11 µM (active) and 275 nM (active); in assay [3], 3.13 µM (active) and 2.45 µM (active); in assay [5], 125 nM (active) and 38.9 nM (active); in [8], 155 nM (active) and 122 nM (active); in [6] it was 77.9 nM (active) and 96.9 nM (active).
In the case of `Oc1ccc(Cl)cc1Cc1ccccc1`, the Potency entry in assay [1] and in [4] was “inactive” each time. Moreover, the Potency in [3] was 54.9 µM (active) and 49.6 µM (active); in [5], 49 µM (active) and inactive; in assay [8] it was 61.1 µM (active) and inactive; in [7], 54.9 µM (active) and 44.2 µM (active).
Regarding `Oc1ccc(Cl)cc1Cl`, the Potency result in assay [1], in assay [2], in [3], in assay [4], in assay [5] and in [8] was “inactive” each time. Moreover, the Potency entry in assay [6] and in [10] was “inactive” each time. Also, in assay [9], the call was inactive.
For `CCCCCCCCCc1ccc(O)cc1`, the Potency result in assay [2], in assay [3], in assay [4] and in assay [5] was “inactive” throughout. Also, in [8], the Potency is 61.8 µM (active) and inactive.
With `COP(=S)(OC)Oc1ccc(Sc2ccc(OP(=S)(OC)OC)cc2)cc1`, the Potency result in [1], in [2], in assay [3], in assay [4], in [5] and in assay [8] was “inactive” throughout. Further, the Potency result in assay [6] and in [10] was “inactive” throughout. Moreover, the outcome in assay [9] was inactive.
Consider `CC(C)(c1ccccc1)c1ccc(O)c(C(C)(C)c2ccccc2)c1`, for which the Potency is 19.3 µM (active) and 15.5 µM (active) in assay [1]; 30.6 µM (active) and 17.4 µM (active) in assay [2]; 21.7 µM (active) and 21.9 µM (active) in assay [3]; 27.3 µM (active) and 27.5 µM (active) in assay [5]; 48.1 µM (active) and 30.6 µM (active) in [8]; 19.2 µM (active) and 27.3 µM (active) in assay [6]. In [7], the Potency was 12.2 µM (active) and 21.9 µM (active).
As to `[CH3][Sn]([Cl])([Cl])[Cl]`, the Potency result in [1], in assay [2], in assay [3], in assay [4], in assay [5] and in [8] was “inactive” throughout. The Potency entry in assay [6] and in [10] was “inactive” each time. Further, the call in [9] was inactive.
`O=[N+]([O-])c1ccc(Nc2ccccc2)cc1`: the Potency result in assay [1], in assay [4], in assay [8] and in assay [7] was “inactive” in each case. Further, the Potency result in assay [2] was “inactive and 49 µM (active)”; in [3], “inactive and 43.6 µM (active)”; in [5], “inactive and 54.9 µM (active)”. Moreover, the compound was called inactive in assay [9].
